Mcl1-Noxa inh: Mcl-1/Noxa binding inhibitors, primary screen, biochemical, TR-FRET, 1536-well; TR-FRET Mcl-1/Noxa peptide binding, 2 h; inhibition, % at 21.7 µM; 1.5% of 220,000 active; AID 1022, 2008;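 active = compounds that cut the protein-peptide binding signal by more than 50% relative to plate controls in a single-dose test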;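 note: His-tagged Mcl-1 with rhodamine Noxa BH3 peptide and terbium anti-His antibody; 0% = Mcl-1 plus Noxa peptide wells and 100% = peptide-only wells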
Target sequence (Q07820 whole entry, looked up): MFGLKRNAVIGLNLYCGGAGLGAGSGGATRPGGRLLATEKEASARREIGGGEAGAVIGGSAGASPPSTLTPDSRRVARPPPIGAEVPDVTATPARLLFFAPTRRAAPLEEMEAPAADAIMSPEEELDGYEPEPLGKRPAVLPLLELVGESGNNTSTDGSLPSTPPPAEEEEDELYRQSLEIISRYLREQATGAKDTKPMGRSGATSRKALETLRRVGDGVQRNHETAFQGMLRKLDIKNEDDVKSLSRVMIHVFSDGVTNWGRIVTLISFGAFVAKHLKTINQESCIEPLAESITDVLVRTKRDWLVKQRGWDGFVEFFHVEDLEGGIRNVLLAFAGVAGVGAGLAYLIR
Mcl1-Bid inh: Mcl-1/Bid binding inhibitors, primary screen, biochemical, TR-FRET, 1536-well; TR-FRET Mcl-1/Bid-Dy647 peptide binding; inhibition, % at 21.7 µM; 0.97% of 220,000 active;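 active = compounds that cut the binding signal by more than half at the single screening dose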;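 note: His-tagged Mcl-1 with europium anti-His antibody binding Bid BH3 peptide; 0% = Mcl-1 plus peptide wells and 100% = peptide-only wells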
Bim-Mcl-1: inhibitors of Bim peptide binding to Mcl-1, primary screen, biochemical, bead-based flow cytometry, multiplex. Induced myeloid leukemia cell differentiation protein Mcl-1 (Homo sapiens), Q07820. Bim peptide-Mcl-1 binding. inhibition, % at 10 µM. 0.1% of 190,000 active. AID 1009, 2008; in the data active = inhibition above about 40%;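 note: 0% = no compound tracer wells and 100% = peptide blocker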
14-3-3 Bad PPI: inhibitors of 14-3-3 zeta/Bad binding, primary screen, biochemical, TR-FRET, bovine 14-3-3 zeta | AID 781, 2007 | TR-FRET 14-3-3zeta/Dy647-pBad peptide displacement, 1 h | 14-3-3 protein zeta/delta (Bos taurus), P63103 | inhibition, % at 21.7 µM | 0.71% of 220,000 active;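 active = inhibition above about 70%, limit read from the data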;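 note: 0% = full 14-3-3 plus peptide FRET controls and 100% = background without 14-3-3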
Target sequence (P63103 whole entry, looked up): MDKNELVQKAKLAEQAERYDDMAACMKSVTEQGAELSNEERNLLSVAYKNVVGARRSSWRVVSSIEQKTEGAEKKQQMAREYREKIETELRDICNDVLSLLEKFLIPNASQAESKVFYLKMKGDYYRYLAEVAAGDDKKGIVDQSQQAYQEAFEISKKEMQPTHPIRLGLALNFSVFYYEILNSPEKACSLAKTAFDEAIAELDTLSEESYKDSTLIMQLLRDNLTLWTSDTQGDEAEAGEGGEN
NCF1 inh: p47phox/p22phox peptide binding inhibitors, primary screen, biochemical, uHTS, NADPH oxidase regulatory subunit; Neutrophil cytosol factor 1 (Homo sapiens), P14598; fluorescence polarization, 2 h; inhibition, % at 24.7 µM; 0.53% of 220,000 active;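 active = inhibition above about 30%, limit read from the data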;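 note: 0% = p47phox with labelled peptide and 100% = labelled peptide alone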
Starred values were filed as active, the others as inactive; ! = not active in a repeat. Sampled rows, rich in hits. Any-hit rate of the full collection: about 3.2%.

Screening Cc1ccc2nc(NC(=O)c3ccccn3)sc2c1 returned Mcl1-Noxa inh -16, Mcl1-Bid inh -84, Bim-Mcl-1 -2, 14-3-3 Bad PPI -12 and NCF1 inh -5.
`Cc1cc(C)cc(N(C(C)C(=O)N2CCOCC2)S(C)(=O)=O)c1` (centres undefined) gave Mcl1-Noxa inh 10, Mcl1-Bid inh 53*, Bim-Mcl-1 -1, 14-3-3 Bad PPI -6 and NCF1 inh -9.
For O=C(N=Nc1c(O)[nH]c2ccccc12)c1ccccc1NS(=O)(=O)c1cccs1 the results were Mcl1-Noxa inh 21, Mcl1-Bid inh -24, Bim-Mcl-1 10, 14-3-3 Bad PPI -3 and NCF1 inh 9.
COc1ccc(C(=O)/C=C/C(=O)N(CC(=O)NC2CCCCC2)Cc2cccs2)c(O)c1 was read as Mcl1-Noxa inh 43, Mcl1-Bid inh 38, Bim-Mcl-1 -1, 14-3-3 Bad PPI 2 and NCF1 inh 8.
Screening O=c1[nH]n2c(=O)c3c([nH]c2c1N=Nc1cccc(Cl)c1)CCC3 returned Mcl1-Noxa inh 58*, Mcl1-Bid inh -170, Bim-Mcl-1 2, 14-3-3 Bad PPI 21 and NCF1 inh 2.
`CN1CCN(CCCC(=O)c2ccc(F)cc2)CC1` gave Mcl1-Noxa inh 13, Mcl1-Bid inh -1, Bim-Mcl-1 0, 14-3-3 Bad PPI 86* and NCF1 inh 64*.
For COc1cc(CNCc2ccccn2)ccc1OCc1ccc(Cl)cc1 the results were Mcl1-Noxa inh 30, Mcl1-Bid inh 25, Bim-Mcl-1 -3, 14-3-3 Bad PPI 6 and NCF1 inh -7.
`Cc1cc2nc(-c3ccc(SCc4ccc(C(=O)O)cc4)nc3)[nH]c2cc1C` gave Mcl1-Noxa inh 76*, Mcl1-Bid inh -62, Bim-Mcl-1 4, 14-3-3 Bad PPI -8 and NCF1 inh -48.
`Cc1ccc(CN2CCN(Cc3ccccc3C(F)(F)F)CC2)cc1` gave Mcl1-Noxa inh 17, Mcl1-Bid inh 21, Bim-Mcl-1 -1, 14-3-3 Bad PPI 81* and NCF1 inh 0.
For COC(=O)c1ccc(NC(C)=O)cc1O the results were Mcl1-Noxa inh 2, Mcl1-Bid inh -11, Bim-Mcl-1 -7, 14-3-3 Bad PPI -8 and NCF1 inh 7.
Screening CCCCc1nnc2c(N(C)S(=O)(=O)c3ccccc3)nc3ccccc3n12 returned Mcl1-Noxa inh 19, Mcl1-Bid inh 55*, 14-3-3 Bad PPI 14 and NCF1 inh -12.
For CCCCCCCCCCCCC(=O)CCCCC(=O)O the results were Mcl1-Noxa inh -16, Mcl1-Bid inh -36, Bim-Mcl-1 -2, 14-3-3 Bad PPI -19 and NCF1 inh 4.
`O=S(=O)(c1ccc(Oc2ccc(-c3nnco3)cc2)nc1)N1CCC(Cc2ccccc2)CC1` gave Mcl1-Noxa inh -75, Mcl1-Bid inh 59*, Bim-Mcl-1 -1, 14-3-3 Bad PPI 2 and NCF1 inh 11.
Cc1nnc(-c2cccc(Br)c2)c2cn(-c3ccc(Br)cc3)nc12 was read as Mcl1-Noxa inh 16, Mcl1-Bid inh 56*, Bim-Mcl-1 -1, 14-3-3 Bad PPI 9 and NCF1 inh -26.
CCNc1ccccc(C(=O)/C=C/c2ccc3c(c2)OCO3)c1=O was read as Mcl1-Noxa inh 70*, Mcl1-Bid inh -29, Bim-Mcl-1 1, 14-3-3 Bad PPI 7 and NCF1 inh -13.
For O=C(CCSCc1ccccc1Cl)NCc1ccco1 the results were Mcl1-Noxa inh 12, Mcl1-Bid inh -23, Bim-Mcl-1 1, 14-3-3 Bad PPI -3 and NCF1 inh -3.
Screening Nc1[nH]c(=O)ncc1F returned Mcl1-Noxa inh -10, Mcl1-Bid inh 57*!, Bim-Mcl-1 -1, 14-3-3 Bad PPI -4 and NCF1 inh -7.
`CC(=O)Oc1cccc(N2C(=O)C3C4C=CC(C4)C3C2=O)c1` (centres undefined) gave Mcl1-Noxa inh 4, Mcl1-Bid inh -6, Bim-Mcl-1 0, 14-3-3 Bad PPI -16 and NCF1 inh 1.
CCc1nnc(NS(=O)(=O)c2ccc(NC(=S)NC(=O)/C=C/c3ccc(OC)cc3)cc2)s1 was read as Mcl1-Noxa inh 50, Mcl1-Bid inh -17, Bim-Mcl-1 0, 14-3-3 Bad PPI 0 and NCF1 inh -28.
`Cc1ccc(CC2CC(=O)N(CCc3ccccc3)C2=O)cc1` (centres undefined) gave Mcl1-Noxa inh -9, Mcl1-Bid inh -49, Bim-Mcl-1 -4, 14-3-3 Bad PPI -7 and NCF1 inh 0.
CNNC(=O)C(=O)NNS(=O)(=O)c1ccccc1 was read as Mcl1-Noxa inh -3, Mcl1-Bid inh 86*, Bim-Mcl-1 -1, 14-3-3 Bad PPI -7 and NCF1 inh -5.
For Cc1cc2c(C)c(C)c(=O)[nH]c2cc1N the results were Mcl1-Noxa inh 55*, Mcl1-Bid inh -20, Bim-Mcl-1 -4, 14-3-3 Bad PPI 4 and NCF1 inh -5.
Screening CC1(C)C(C=C(Cl)Cl)C1C(=O)Nc1ccc([N+](=O)[O-])cc1 (centres undefined) returned Mcl1-Noxa inh 33, Mcl1-Bid inh 9, Bim-Mcl-1 -4, 14-3-3 Bad PPI -2 and NCF1 inh -12.
For C=CCOc1ccccc1CNCc1ccc(F)cc1 the results were Mcl1-Noxa inh -7, Mcl1-Bid inh -16, Bim-Mcl-1 -2, 14-3-3 Bad PPI -2 and NCF1 inh -3.
Screening N#CC1=C(N)OC2=C(CN(Cc3ccccc3)C/C2=C\c2cccnc2)C1c1cccnc1 (centres undefined) returned Mcl1-Noxa inh 18, Mcl1-Bid inh -4, Bim-Mcl-1 -1, 14-3-3 Bad PPI -12 and NCF1 inh 123*.
CC1=C(C#N)C(=O)NC(=O)/C1=C/c1ccc(-c2ccc(S(N)(=O)=O)cc2)o1 was read as Mcl1-Noxa inh 87*, Mcl1-Bid inh -38, Bim-Mcl-1 2, 14-3-3 Bad PPI 18 and NCF1 inh -9.
For O=c1/c(=C/c2ccc([N+](=O)[O-])cc2)sc2n1CCCN=2 the results were Mcl1-Noxa inh 28, Mcl1-Bid inh 10, Bim-Mcl-1 0, 14-3-3 Bad PPI 80* and NCF1 inh -4.
Screening FC(F)(Cl)c1nnc2ccc(Cl)nn12 returned Mcl1-Noxa inh 13, Mcl1-Bid inh -22, Bim-Mcl-1 1, 14-3-3 Bad PPI -11 and NCF1 inh -2.
CCc1nc2oc3ccccc3c(=O)c2c(=O)n1-c1ccc(C)cc1 was read as Mcl1-Noxa inh 54*, Mcl1-Bid inh -19, 14-3-3 Bad PPI 38 and NCF1 inh -49.
`O=C(Nc1cccc(S(=O)(=O)N2CCCC2)c1)c1ccc2c(c1)OCO2` gave Mcl1-Noxa inh -13, Mcl1-Bid inh 1, Bim-Mcl-1 -3, 14-3-3 Bad PPI -5 and NCF1 inh -4.

Screening results as filed in PubChem.
